The source of these data is PubChem BioAssay (NCATS).

SMILES strings stand for the structures. Inconclusive results are not listed. A number with no mark means an inactive call. The source made the active and inactive calls. Calls follow the shape of the dose curve; as a rule, active = well fitted inhibition curve with a large enough effect; inconclusive = small, poorly fitted or top-dose-only effect; inactive = flat fitted curve, though single readings scatter. Where a SMILES comes first, the peptide text is derived from it. [ ]: non-standard residue; d: D form. Hyp = O=C(O)[CH]1C[CH](O)CN1; Phe(ol) = N[CH](CO)Cc1ccccc1; Iva = CC[C](C)(N)C(=O)O; Aib = CC(C)(N)C(=O)O
% is scaled to controls: 0 for no effect and ±100 for the full control effect; potency is read from the fitted curve at half-maximal effect.

For one assay, the system named is HaCat. Description: Cytotoxic Profiling of Annotated Libraries Using Quantitative High-Throughput Screening (AID 1296008). Also: nearly all actives have a fitted effect of over 60% in size. As to conditions: Five cell lines viability, CellTiter-Glo ATP luminescence, 48-72 h; max response: stronger effect = lower value. The method, boiled down:
(§1)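 Compounds were pin-transferred onto cells and incubated 48 or 72 hr at 37 degree Celsius, 95% humidity. CellTiter-Glo was added, plates sat 10 min at room temperature, then ATP-coupled luminescence was imaged as the viability read-out.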
Background: In ATP-based viability assays light output follows the ATP content of the culture.
Turning to `Nc1nc(Cl)nc2c1ncn2C1OC(CO)C(O)C1F` (configuration not stated), the Potency is 1.46 µM (active).

As to `O=C(Nc1ccc(CN2CCOCC2)cc1)c1ccc(-c2cccc(Cl)c2)o1`, the max response was -23.4%.

Regarding `COc1ccc2c(c1)C(C(=O)N(Cc1ccc(N(C)C)cc1)c1ccc(C(C)C)cc1)CCC2` (configuration not stated), the max response was -43.6%.

Consider `COc1cccc(-c2cn(-c3ccc(CCN4CCC(O)CC4)cc3)c3ncnc(N)c23)c1`, for which the Potency is 5.17 µM (active).

Take `COc1cc2c(Nc3cc(F)c(Cl)c(Cl)c3)ncnc2cc1OCC1CCCN(C)CCC1`: the Potency is 0.082 µM (active).

As to `COc1ccc2nc(-c3cc(OC)c(OC)c(OC)c3)cc(C(=O)NCC(=O)Nc3ccc(C(C)=O)cc3)c2c1`, the max response was -18%.

With `COc1ccc(-c2ccc3c(N4CCOCC4C)nc(N4CCOCC4C)nc3n2)cc1CO` (configuration not stated), the Potency is 2.91 µM (active).

Turning to `COc1cc2c(cc1NS(=O)(=O)c1ccc(Br)cc1C)n(C)c(=O)n2C`, the max response is 0.2%.

Turning to `Cc1cc(-c2cnc(N)c3c(-c4ccc5scnc5c4)csc23)n(C)n1`, the max response was -13.1%.

Consider `C/C(=N\N=C(N)N)c1cc(NC(=O)CCCCCCCCC(=O)Nc2cc(/C(C)=N/N=C(N)N)cc(/C(C)=N/N=C(N)N)c2)cc(/C(C)=N/N=C(N)N)c1`, for which the call was inactive.

Turning to `O=C(Nc1ccccc1)N1CCC(Cc2cnc3ccccc3c2)CC1`, the max response was -1.9%.

In the case of `CNC1CN(c2ccc3c(=O)c(C(=O)O)cn(-c4nccs4)c3n2)CC1OC` (configuration not stated), the Potency was 1.68 µM (active).

Consider `Cc1cc(NC(=O)c2cccc(NC(=O)/C=C/CN(C)C)c2)ccc1Nc1nccc(-c2cccnc2)n1`, for which the Potency was 8.2 µM (active).

Regarding `OC(c1ccc(-c2ccc(CN3CCN(Cc4ccncc4)CC3)cc2)c(F)c1)(C(F)(F)F)C(F)(F)F`, the max response is -9.47%.

Consider `C=C1C(=O)O[C@@H]2/C=C(\CO)CC/C=C(/C=O)C[C@@H](O)[C@@H]12`, for which the Potency is 18.4 µM (active).

On to `CC(C)S(=O)(=O)NC[C@@H]1CC(c2ccc(N3CCCC3)c(F)c2)=NO1`, for which the max response is -20.2%.

In a further assay the test system is NIH3T3. The description is as above. The settings on record: Five cell lines viability, CellTiter-Glo ATP luminescence, 48-72 h; max response: stronger effect = lower value. The method, boiled down: as §1
With `CCn1c(-c2nonc2N)nc2c(C#CC(C)(C)O)ncc(OCC3CCCNC3)c21` (configuration not stated), the call was inactive.

Regarding `COc1cc(OC)c(NC(=O)c2ccc(Cc3cc4c(cc3C)C(C)(C)CCC4(C)C)o2)c(OC)c1`, the max response was 4.87%.

As to `CC(=O)C1(C)CCC2C3C=C(C)C4=CC(=O)CCC4(C)C3CCC21C` (configuration not stated), the max response is -16.2%.

For `CO[C@H]1C[C@@H]2CC[C@@H](C)[C@@](O)(O2)C(=O)C(=O)N2CCCC[C@H]2C(=O)O[C@H]([C@@H](C)C[C@@H]2CC[C@@H](O)[C@H](OC)C2)CC(=O)[C@H](C)/C=C(\C)[C@@H](O)[C@@H](OC)C(=O)[C@H](C)C[C@H](C)/C=C/C=C/C=C/1C`, the max response is -0.671%.

Consider `O=C(Nc1ccc(C(O)(C(F)(F)F)C(F)(F)F)cc1)c1ccc(C(F)(F)F)cc1`, for which the Potency is 20.6 µM (active).

Consider `NC(=O)c1cnc(N[C@@H]2CCCC[C@@H]2N)nc1Nc1cccc(-n2nccn2)c1`, for which the Potency is 23.4 µM (active).

With `Cc1cc2c(c(=O)o1)C=C1CC[C@H]([C@H](C)Cn3cnc(=N)c4[nH]cnc43)C[C@@H]1O2`, the max response is -1.79%.

On to `CC1CCCC(O)CCC/C=C/c2cc(OS(=O)(=O)O)cc(O)c2C(=O)O1` (configuration not stated), for which the outcome was inactive.

Take `CCC(C)(NC(=O)C(CCC(N)=O)NC(=O)C1CC(O)CN1C(=O)C(C)(C)NC(=O)C(C)(C)NC(=O)C(CC(C)C)NC(=O)CNC(=O)C(NC(=O)C(C)(C)NC(=O)C(C)(C)NC(=O)C(C)(C)NC(=O)C(Cc1ccccc1)NC(C)=O)C(C)C)C(=O)N1CC(O)CC1C(=O)NC(C)(C)C(=O)NC(CO)Cc1ccccc1` (configuration not stated) (Ac-F[Aib][Aib][Aib]VGL[Aib][Aib][Hyp]Q[Iva][Hyp][Aib][Phe(ol)]; configuration not given here): the max response was 2.9%.

`CCc1ccccc1OC[C@@H](O)CN[C@H]1CCCc2ccccc21`: the max response was -24.4%.

On to `COc1cc(/C=C2\CCCN([C@@H](C)c3ccc(F)cc3)C2=O)ccc1-n1cnc(C)c1`, for which the max response was -4.02%.

In the case of `c1cc(NCCc2c[nH]c3ccccc23)cc(Nc2ccncc2)c1`, the max response is -50.3%.

Regarding `Cc1nc2ccc(-n3ncc(C(=O)c4cc5ccccc5[nH]4)c3N)cc2[nH]1`, the Potency was 9.2 µM (active).

In the case of `COc1ccc(CN2CCN(C(=O)CCNC(=O)c3ccc(C(C)(C)C)cc3)CC2)cc1`, the max response is 3.24%.

For the compound `COc1ccc(CCc2nc3c(C)c(-c4c(C)noc4C)c(C)cc3n2CCN2CCOCC2)cc1`, the max response was -12.8%.

In the case of `CC(=O)NC(C(=O)O[C@H]1CCC(C)(C)[C@@H]2CC=C3C(=O)OCC3(O)[C@@]12C)C(C)C` (some centres not stated), the compound was called inactive.

Consider `C#Cc1cccc(Nc2nc3cc(C(=O)O)ccc3c3cncnc23)c1`, for which the max response was -50.8%.

For the compound `COC(=O)N1CC2(CC2)C[C@H](C(=O)NO)[C@H]1C(=O)N1CCN(c2ccccc2)CC1`, the compound was classed as inactive.

Consider `CCn1c(-c2nonc2N)nc2c(C#CCO)ncc(OCCCN)c21`, for which the compound was called inactive.

Regarding `C=C[C@@]1(C)C=C2C(=O)C(O)=C3[C@](C)(C(=O)O)CC[C@@H]4C[C@]34[C@]2(O)C(=O)C1`, the Potency was 3.6 µM (active).

Regarding `Cc1nc(NC(=O)N2CCCC2C(N)=O)sc1-c1ccnc(C(C)(C)C(F)(F)F)c1` (configuration not stated), the Potency was 9.2 µM (active).

As for `Nc1nc(Cl)nc2c1ncn2C1OC(CO)C(O)C1F` (configuration not stated), the Potency is 1.03 µM (active).

As for `O=C(Nc1ccc(CN2CCOCC2)cc1)c1ccc(-c2cccc(Cl)c2)o1`, the max response is 1.97%.

On to `COc1ccc2c(c1)C(C(=O)N(Cc1ccc(N(C)C)cc1)c1ccc(C(C)C)cc1)CCC2` (configuration not stated), for which the max response was 3.67%.

As to `COc1cccc(-c2cn(-c3ccc(CCN4CCC(O)CC4)cc3)c3ncnc(N)c23)c1`, the Potency was 1.3 µM (active).

For the compound `COc1cc2c(Nc3cc(F)c(Cl)c(Cl)c3)ncnc2cc1OCC1CCCN(C)CCC1`, the Potency is 5.17 µM (active).

As to `COc1ccc(-c2ccc3c(N4CCOCC4C)nc(N4CCOCC4C)nc3n2)cc1CO` (configuration not stated), the Potency was 0.231 µM (active).

`COc1cc2c(cc1NS(=O)(=O)c1ccc(Br)cc1C)n(C)c(=O)n2C`: the max response was 1.72%.

`Cc1cc(-c2cnc(N)c3c(-c4ccc5scnc5c4)csc23)n(C)n1`: the Potency was 11.6 µM (active).

Consider `C/C(=N\N=C(N)N)c1cc(NC(=O)CCCCCCCCC(=O)Nc2cc(/C(C)=N/N=C(N)N)cc(/C(C)=N/N=C(N)N)c2)cc(/C(C)=N/N=C(N)N)c1`, for which the max response was 0.565%.

With `O=C(Nc1ccccc1)N1CCC(Cc2cnc3ccccc3c2)CC1`, the max response is 2.45%.

With `CNC1CN(c2ccc3c(=O)c(C(=O)O)cn(-c4nccs4)c3n2)CC1OC` (configuration not stated), the Potency is 0.211 µM (active).

Consider `Cc1cc(NC(=O)c2cccc(NC(=O)/C=C/CN(C)C)c2)ccc1Nc1nccc(-c2cccnc2)n1`, for which the Potency is 18.4 µM (active).

As to `OC(c1ccc(-c2ccc(CN3CCN(Cc4ccncc4)CC3)cc2)c(F)c1)(C(F)(F)F)C(F)(F)F`, the max response was -11.3%.

Consider `C=C1C(=O)O[C@@H]2/C=C(\CO)CC/C=C(/C=O)C[C@@H](O)[C@@H]12`, for which the Potency is 16.4 µM (active).

As to `CC(C)S(=O)(=O)NC[C@@H]1CC(c2ccc(N3CCCC3)c(F)c2)=NO1`, the max response was -14.9%.
